# Source: PubChem (Broad Institute)
# aSyn 5UTR act = Activators via SNCA 5'UTR binding, MLPCN. alpha-synuclein 5'UTR reporter, activators screen. activity score, % (tested at 7.5 µM), hits read low. 300,000 compounds, 7.1% hits; in the data active = activity score below about -60%
# Starred values were filed as active, the others as inactive; + = active, no number. Only a sample is shown.
SMILES,aSyn 5UTR act
COc1ccc(-c2cc(=O)c3ccccc3o2)cc1,-216*
CC(C)OCCCNC(=O)c1ccc(Br)cc1,-73*
CCN(CCn1cccn1)C(=O)c1cc(COc2ccccc2SC)on1,-90*
O=C(O)c1ccccc1N/N=C\c1ccnc2ccccc12,76
Cc1ccc(NC(=O)c2c(C(F)(F)F)nn(C)c2SCc2cccc(C(F)(F)F)c2)cc1C,-102*
Cc1[nH]n(C(N)=S)c(=O)c1N=Nc1ccc(Br)cc1,-90*
O=C(CSc1nc2ccccc2[nH]1)c1ccc(Cl)s1,-113*
COc1cccc(NC(=O)c2ccc3nc(C)sc3c2)c1,-239*
Cc1nn(C(C)(C)C)c(C)c1/C=N/OC(=O)Nc1ccc(Cl)cc1,94
COc1cccc(OCc2cc(C(=O)N(C)Cc3nccn3C)no2)c1,-142*
Cc1ccc2nc(-c3ccccc3O)c(Nc3ccc4c(c3)OCCO4)n2c1,-65*
Fc1cccc(Cl)c1CN1CCN(c2nc3ccccc3s2)CC1,-198*
CSCCC(=O)N1CCC(n2nccc2NC(=O)c2ccc3c(c2)OCO3)CC1,-84*
COC(=O)CSc1nc(-c2ccccc2)cc(-c2ccco2)c1C#N,-64*
O=C(NN=C1CCCC1)c1ccn[nH]1,-77*
Cc1cccc(OCc2cc(-c3ccccc3)no2)c1C,-112*
CCc1ccc(Nc2cc(=O)n(C3CCCCC3)c(=O)[nH]2)cc1,-79*
c1ccc(CNc2ncnc3c2cnn3-c2ccccc2)cc1,-256*
COCC(=O)Nc1ccc(C(C)C)cc1,-69*
COc1cc(NC(=O)C/C(C)=N/NC(=O)Cc2ccccc2)c(OC)cc1Cl,-69*
CCOc1ccc(NC(=O)n2ncc3c(C)cccc32)cc1,-179*
Oc1oc(-c2ccccc2)nc1/C=N/c1nccs1,-86*
CCN(CC)CCCNc1ccc(-c2nnc(-c3ccc(OCC(C)C)cc3)o2)cn1,121
O=C(CSc1cccs1)Nc1ccc(Cl)cc1,-116*
Cc1cc(-c2nc3cccnc3s2)ccc1NS(=O)(=O)c1cccs1,-167*
SMILES,aSyn 5UTR act
Fc1ccccc1/C=N/Nc1nc2ccccc2o1,-200*
COc1cc(NC(=O)C/C(C)=N/NC(=O)c2ccccn2)c(OC)cc1Cl,-80*
CCCOc1ccc(C(=O)NC(=S)Nc2nc3ccccc3s2)cc1,-247*
COC(=O)c1sc(-c2ccc(C(C)(C)C)cc2)cc1NC(=O)c1ccccc1C(=O)O,-67*
CCOC(=O)C1=C(COC(=O)/C=C/c2ccccc2Cl)NC(=O)NC1C (stereo not drawn),-70*
CCOC(=O)c1ccc2[nH]c3c(c2c1)CCCCC3=O,-102*
Nc1nc(SCC(=O)Nc2ccc(OCc3ccccc3)cc2)n[nH]1,-84*
O=c1sc(N2CCN(c3ccccc3F)CC2)nc2ccsc12,-192*
COc1ccc(NC(=O)COc2ccc(C)cc2)c([N+](=O)[O-])c1,-143*
O=C(N/N=C/C=C\c1ccco1)c1ccccn1,-145*
O=C(Nc1ccc(N2CCOCC2)nc1)c1ccc(Cl)cc1,-73*
Cc1ccc(-c2cc(C(=O)N3CCCC3)no2)cc1,53
Cc1ccc(NCc2ccccc2O)cc1C,-116*
Cc1ccc(NC(=O)C2CCCN(c3ncccn3)C2)cc1F (stereo not drawn),-269*
O=C(Nc1ccccc1)Nc1nc(-c2ccccc2)cs1,-88*
O=C(O)c1ccc(N/N=C/C2=Cc3ccccc3OC2)cc1,-136*
Cc1cc(-c2csc(NC(=O)c3cccc(S(=O)(=O)N(C)C)c3)n2)c(C)n1-c1ccccc1,-83*
Cc1cc(C)nc(Sc2ncnc3c2oc2ccccc23)n1,-64*
CCCCOc1ccc(-c2cnc3ccccc3n2)cc1,101
CSc1nc(-c2ccc(Cl)cc2)nn1C(=O)c1ccccc1,-134*
Cc1cc([N+](=O)[O-])ccc1NC(=O)/C=C/c1cccs1,-158*
CC1CCCN(S(=O)(=O)c2ccc(C(=O)Nc3nnc(-c4ccccc4Cl)o3)cc2)C1 (stereo not drawn),78
Cc1ccccc1/C=N/Nc1nc2ccccc2[nH]1,-115*
O=C(c1ccc(F)cc1)n1ccc(-c2cnc(-c3ccccc3)s2)n1,-124*
O=C(Nc1ccc2c(c1)OCCO2)c1cccc(Br)c1,-150*
SMILES,aSyn 5UTR act
O=C(N/N=C/c1sc2ccccc2c1O)c1ccccc1,82
CNC(=O)NC(=O)C(C)OC(=O)c1c2c(nc3ccccc13)/C(=C/c1cccs1)CC2 (stereo not drawn),-143*
O=c1sc(Nc2ccccc2)nc2ccsc12,-111*
Fc1ccccc1NC(=S)N1CCC(c2ccccc2)C1 (stereo not drawn),-111*
Cc1ccc(NC(=O)c2cc(N(C)C)ccc2[P+](=O)O)cc1,-154*
CC(C)(C)c1ccc(-c2cc(C(=O)NNC(=O)Nc3ccccc3)c3ccccc3n2)cc1,-124*
CCOC(=O)c1cnc(-n2nc(C)cc2C)nc1NNc1ncc(-c2ccccc2)cn1,83
CN1CCN(c2nc(-c3cc4ccccc4o3)cs2)CC1,-142*
CCOC(=O)c1ccc(NC(=S)N(CCN(C)C)Cc2cccs2)cc1,53
Cc1ccc(/C=N/NC(=O)c2ccco2)cc1,-94*
O=C(Nc1ccc(Cl)cc1)NC1CCCCC1,-175*
O=C(Cn1ncc(Cl)c(Cl)c1=O)N1CCOCC1,-62*
CCOC(=O)C1CCCN(C(=O)CC(C)c2ccccc2)C1 (stereo not drawn),-115*
Cc1cc(C)cc(NS(=O)(=O)c2ccc3c(c2)c(=O)n(C)c(=O)n3C)c1,58
COc1ccc(-c2cn3c(C)c(C(=O)Nc4cccc(C)n4)sc3n2)cc1,-97*
O=c1[nH]cnc(O)c1N=Nc1ccccc1,-71*
CCCSc1nsc(NC(=O)c2cccnc2OCC)n1,-72*
c1ccc(C2=Nc3ccccc3SC2c2nc3ccccc3[nH]2)cc1 (stereo not drawn),-250*
CC(=O)c1c(C)[nH]c(C(=O)OCc2ccc(F)cc2Cl)c1C,-68*
COc1ccc(C2C(C#N)=C(N)Nc3nc4ccccc4n32)cc1 (stereo not drawn),-179*
Cc1ccn2c(CN3CCOCC3)c(-c3ccccc3)nc2c1,-126*
O=C(O)c1cccc(N/N=C/c2cc(Br)cc(Br)c2O)c1,-232*
CCCOc1ccc2c(C)c(CC(=O)OC)c(=O)oc2c1,-118*
CC1CCN(C(=O)c2cc3ccccc3c(=O)o2)CC1,-78*
COc1ccc(C(=O)Nc2cc(-c3ccc(C)cc3)no2)cc1,-65*
SMILES,aSyn 5UTR act
CCN(CC)CCCNC(=S)N1CCN(c2nc(-c3ccc(F)cc3)cs2)CC1,133
CSc1ccc(NC(=O)Nc2ccccc2C(N)=O)cc1,-92*
Cc1cc(C)cc(NC(=O)c2cc(C)n(Cc3cccs3)c2C)c1,-117*
CCCCC(=O)Nc1cc2nn(-c3ccc(OC)cc3)nc2cc1C,-67*
CCCCc1ccc(NC(=O)CC(C)(C)C)cc1,-159*
O=C(Nc1ccc2oc(-c3cccnc3)nc2c1)c1ccco1,-135*
Cc1ccc(S(=O)(=O)N(C)c2ccc(OCC(=O)Nc3nc(-c4ccccc4)cs3)cc2)cc1,-73*
CCCNc1c(F)c(F)c2c(C)c3ccccc3nc2c1F,-80*
Cc1cc(O)ccc1Nc1nc2ccccc2nc1Nc1ccc(O)cc1C,-106*
Cc1ccc(-c2cc(C(=O)NCC3CCCO3)no2)cc1 (stereo not drawn),-76*
CCn1c(O)c(C=Nc2ccccc2)sc1=S,-153*
Cc1ccc2nc(SCn3nnc4ccccc4c3=O)[nH]c2c1,-139*
